The source of these data is PubChem BioAssay (NCI).

The panel holds about 83,000 compounds, 20% with a hit somewhere; the sample as a whole holds those more often.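 Treatment: one concentration, 48 hours, 96-well format. Scoring: percent growth, with anything below 10 considered active.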 The source made the active and inactive calls.

The experiment relates to HL-60(TB) leukemia. Description: NCI-60 one-dose screen, 48 h (100 = growth as untreated, 0 = no growth, -100 = all killed). To be noted: 10 µM unless noted.
Take `CCCCN1C(=O)/C(=c2\sc3n(c2=O)C2C(NN=3)N(CC)C(=O)N2CC)c2cccc(C)c21` (configuration not stated): the growth is 2.95% (active).

As for `COC(=O)C(C)NS(=O)(=O)/N=C1\NC(=O)NC1=C(Cl)Cl` (configuration not stated), the growth was 98.7% (inactive).

`Cc1cc2nc(C(Cl)Cl)nc(-c3cccs3)n2n1`: the growth is -25.4% (active).

Turning to `Cc1cccc2c3c(sc12)C(c1ccc(Cl)cc1)c1c(nc(CC(=O)Nc2ccccc2)[nH]c1=O)O3` (configuration not stated), the growth was 71.3% (inactive).

On to `O=C1[C@H]2Cc3c([nH]c4ccccc34)[C@@H](c3ccc(Br)cc3)N2C(=O)CN1C1CCN(CC2CCCCC2)CC1`, for which the growth is -70.6% (active).

Regarding `COC(=O)c1[nH]nc2c1C1(C(=O)c3cccc4cccc1c34)C(C#N)=C(N)O2` (configuration not stated), the growth is 82.5% (inactive).

In the case of `O=C(O)c1ccc(-n2cc(CNc3ccc(Cl)cc3)c(-c3ccc(F)cc3)n2)cc1`, the growth was 111% (inactive).

With `CN1CCN(Cc2ccc(NC(=O)c3cncc(C#Cc4cnc5ccc(N6CCSCC6)nn45)c3)cc2C(F)(F)F)CC1`, the growth was -41.6% (active).

As to `Cc1nc(/N=C(N)/N=C(\N)c2cccc(Br)c2)sc1C`, the growth was 12.4% (inactive).

In the case of `O=C(Nc1ccc(F)cc1)c1cc(-c2ccc(F)cc2F)ccc1O`, the growth is 0.532% (active).

In the case of `COc1cc2oc(-c3cccc(NC(=O)[C@@H](N)C(C)C)c3)cc(=O)c2c(OC)c1OC`, the growth is 105% (inactive).

Take `CCN(CC)CCCC(C)NCC(=O)NC(c1ccc2c(c1)OCO2)c1cc(Cl)c2cccnc2c1O` (configuration not stated): the growth is 7.29% (active).

In the case of `COc1ccc(OC)c(NC2=C(Cl)C(=O)C(C)=C(C)C2=O)c1`, the growth was 74% (inactive).

On to `COc1ccc(/C(=N\NC(N)=S)c2ccc(Cl)cc2)cc1OC`, for which the growth is 13.2% (inactive).

As to `COC(=O)CNC(=O)c1cccc(-c2cc(=O)c3c(OC)c(OC)c(OC)cc3o2)c1`, the growth is 109% (inactive).

With `COC(=O)c1cccc(NC2=CC(=O)C(C)=C(C)C2=O)c1`, the growth was 42% (inactive).

For `Cc1ccc(-c2cc3nc(C(Cl)Cl)nc(C)n3n2)cc1`, the growth is 107% (inactive).

Take `CC(=C(c1ccc(OCCN2CCCC2)cc1)c1ccc(OCCN2CCCC2)cc1)c1ccc(Cl)cc1`: the growth is -53.7% (active).

On to `O=C(Nc1cc(F)cc2cccnc12)c1cnc(N2CCOCC2)cn1`, for which the growth is 36.9% (inactive).

As to `CCCCCc1ccc(S(=O)(=O)Nc2cccc(-c3csc(NC(=O)CN4CCN(CCO)CC4)n3)c2)cc1`, the growth was 66.3% (inactive).

For the compound `Nc1cc(-c2c[nH]c3ccc(Br)cc23)nc2cc(-c3c[nH]c4ccc(Br)cc34)nn12`, the growth was 9.1% (active).

As for `COc1ccc(/C=N/NC(=O)c2[nH]c3ccc(Br)cc3c2-c2ccccc2)o1`, the growth is -20.2% (active).

Turning to `CC(C)(C)Nc1nc2c(OCCc3ccccc3)cccn2c1-c1ccc([N+](=O)[O-])cc1`, the growth was 47.4% (inactive).

With `O=c1c2cc(-c3ccc(F)cc3F)ccc2n(O)c(=O)n1-c1cccc(C(F)(F)F)c1`, the growth is -50.2% (active).

As for `CS(=O)(=O)c1nccc(-c2c(-c3ccc(F)c(OCc4ccccc4)c3)nc3sccn23)n1`, the growth was 5.59% (active).

As for `Cc1ccccc1Nc1nc(SC(C)C)nc(-c2ccccc2)c1C#N`, the growth is 94.1% (inactive).

As to `O=c1[nH]c2ccccc2cc1CSc1ccccc1Nc1nccc(-c2ccc(Cl)cc2)n1`, the growth is 102% (inactive).

Turning to `Nc1nc(Nc2ccccc2SSc2ccccc2Nc2nc(N)nc(-c3cccc(Br)c3)n2)nc(-c2cccc(Br)c2)n1`, the growth was 83% (inactive).

Consider `O=c1[nH]c(Sc2sc3ccc(Cl)cc3c2CBr)nc(=S)[nH]1`, for which the growth was 21.7% (inactive).

Consider `CC(=NNc1ncnc2ccccc12)c1ccc(S(C)(=O)=O)cc1`, for which the growth was 98.9% (inactive).

For the compound `CN1CCN(c2ccc(Nc3nc(NCCCNS(=O)(=O)c4cccc(F)c4)c4sccc4n3)cc2)CC1`, the growth is -48.7% (active).

On to `CSc1ccc(/C(=N/N=C(N)N)c2ccccc2)cc1`, for which the growth is -17.1% (active).

Consider `CN(C)S(=O)(=O)c1ccc(-c2nc(C(Cl)Cl)nc3cc(-c4ccccc4)nn23)cc1`, for which the growth is 71.1% (inactive).

For the compound `COc1ccc(Cc2nn(CC(=O)N/N=C/c3ccc(Cl)cc3)c(=O)c3c(C)noc23)cc1`, the growth is 101% (inactive).

For `CC(Nc1c(C#N)cnc2ccc(-c3cncc(O)c3)cc12)c1ccccc1` (configuration not stated), the growth is 3.91% (active).

With `C/C(=N\NC(=O)Nc1ccccc1)c1nnn(-c2ccc([N+](=O)[O-])cc2)c1C`, the growth is 98.9% (inactive).

Take `Cc1[nH]c(C(=O)Nc2ccc(S(=O)(=O)N3CCCCC3)cc2OCCOCCOCCOCCOCCOCCOCCOCCOCCOc2cc(S(=O)(=O)N3CCCCC3)ccc2NC(=O)c2[nH]c(C)c3c2CCCCC3=O)c2c1C(=O)CCCC2`: the growth was 10.7% (inactive).
